Growth inhibition data for 7 compounds are collected here from PubChem BioAssay (NCI).

Assay [1] is described as follows: NCI Yeast Anticancer Drug Screen. Data for the rad50 strain (AID 155).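 Note: 0% = growth of vehicle-only cultures of the same strain.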 As to conditions: S. cerevisiae rad50 strain growth inhibition, hits give high values. The method, boiled down: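 DNA repair mutant yeast, compound exposure, growth read-out; inhibition is taken relative to vehicle.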
Assay [2] in a line: NCI Yeast Anticancer Drug Screen. Data for the mec2-1 strain (AID 157). The note with it: S. cerevisiae mec2-1 strain, hits give high values. The method, boiled down:
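Vehicle-treated cultures served as reference for growth inhibition of compound-exposed mec2-1 yeast.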

Assay [3] is described as follows: NCI Yeast Anticancer Drug Screen. Data for the sgs1 mgt1 strain (AID 161).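 Note: 0% = growth of cultures given vehicle only.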 The note with it: S. cerevisiae sgs1 mgt1 strain, hits give high values. The method, boiled down:
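Inhibition of yeast growth, normalised to vehicle-treated controls, is reported for a strain bearing genetic alterations in DNA damage repair.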

Assay [4] is described as follows: NCI Yeast Anticancer Drug Screen. Data for the cln2 rad14 strain (AID 165).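 Note: 0% = growth equal to vehicle treated cultures.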 The note with it: S. cerevisiae cln2 rad14 strain, hits give high values. The method in brief:
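Each compound was tested on cln2 rad14 yeast. Inhibition of growth was calculated against vehicle-exposed controls.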

Assay [5] in a line: NCI Yeast Anticancer Drug Screen. Data for the bub3 strain (AID 167). As to conditions: S. cerevisiae bub3 mutant strain, hits give high values. The method, boiled down:
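In this screen, a yeast mutant lacking normal mitotic checkpoint function is challenged with compound. Relative growth versus vehicle gives the inhibition value.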

Assay [6] is described as follows: NCI Yeast Anticancer Drug Screen. Data for the mlh1 rad18 strain (AID 175). As to conditions: S. cerevisiae mlh1 rad18 strain growth inhibition, hits give high values. The method in brief: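 Vehicle-treated cultures served as the reference for growth inhibition in a yeast strain carrying DNA damage repair alterations exposed to each compound.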
[7] abbreviates: at 5.0 µM (retest, dose inferred, filed as 0.5).
The mark [8] stands for this setting: at 50.0 µM (retest, dose inferred, filed as 5.0).

Molecules are shown by their SMILES. The panel holds about 79,000 compounds, 15% with a hit somewhere; the sample as a whole holds those more often. Values without a mark were called inactive. Active and inactive are the calls of the source. Cut-off read from the data, not from the text of the source: active = growth inhibition above about 70%; inactive = the rest.

In the case of `Cc1ccc(N=C(N)NN=C(c2ccc(Cl)cc2)c2ccc(Cl)cc2)cc1`, the growth inhibition is 10% in assay [1] (setting [7]); 67% in assay [1] (setting [8]); 65.7% in assay [1] (at 50.0 µM); 4% in assay [2] (setting [7]); 38% in assay [2] (setting [8]); 98.5% (active) in assay [2] (at 50.0 µM). The growth inhibition in assay [3] (setting [7]) is 7%; in assay [3] (setting [8]), 35%; in assay [3] (at 50.0 µM), 57.6%; in assay [4] (setting [7]), 8%; in assay [4] (setting [8]) it was 22%; in assay [4] (at 50.0 µM), 98% (active). Further, the growth inhibition in assay [5] (setting [7]) is 6%; in assay [5] (setting [8]) it was 24%; in assay [5] (at 50.0 µM) it was 97.2% (active); in assay [6] (setting [7]) it was 5%; in assay [6] (setting [8]), 38%; in assay [6] (at 50.0 µM) it was 50.3%.
Take `Cc1ccc(C)c(NC(=O)CCC(=O)C(C#N)c2cccc3ccccc23)c1` (stereo unspecified): the growth inhibition in assay [1] (setting [7]) is -22%; in assay [1] (setting [8]) it was 10%; in assay [1] (at 50.0 µM), -25.4%; in assay [2] (setting [7]), 3%; in assay [2] (setting [8]) it was 11%; in assay [2] (at 50.0 µM), 14.4%. Also, the growth inhibition in assay [3] (setting [7]) is -12%; in assay [3] (setting [8]), -4%; in assay [3] (at 50.0 µM) it was 15.9%; in assay [4] (setting [7]), -6%; in assay [4] (setting [8]) it was 8%; in assay [4] (at 50.0 µM) it was -23.5%. Moreover, the growth inhibition in assay [5] (setting [7]) is -5%; in assay [5] (setting [8]), 5%; in assay [5] (at 50.0 µM), 10.3%; in assay [6] (setting [7]) it was 1%; in assay [6] (setting [8]), 3%; in assay [6] (at 50.0 µM), 20.6%.
As for `CCOC(=O)C(Br)C(Br)c1cccc([N+](=O)[O-])c1` (stereo unspecified), the growth inhibition in assay [1] (setting [7]) was 97% (active); in assay [1] (setting [8]), 99% (active); in assay [1] (at 50.0 µM) it was 99.7% (active); in assay [2] (setting [7]) it was 93% (active); in assay [2] (setting [8]), 100% (active); in assay [2] (at 50.0 µM) it was 99.8% (active). Also, the growth inhibition is 99% (active) in assay [3] (setting [7]); 100% (active) in assay [3] (setting [8]); 99.7% (active) in assay [3] (at 50.0 µM); 92% (active) in assay [4] (setting [7]); 99% (active) in assay [4] (setting [8]); 98% (active) in assay [4] (at 50.0 µM). Also, the growth inhibition is 98% (active) in assay [5] (setting [7]); 99% (active) in assay [5] (setting [8]); 99.5% (active) in assay [5] (at 50.0 µM); 98% (active) in assay [6] (setting [7]); 99% (active) in assay [6] (setting [8]); 99.6% (active) in assay [6] (at 50.0 µM).
In the case of `c1cc(C2=NCCN2)ccc1Nc1ccc(-c2cc3ccc(C4=NCCN4)cc3[nH]2)cc1`, the growth inhibition in assay [1] (setting [7]) was 99% (active); in assay [1] (setting [8]), 99% (active); in assay [1] (at 50.0 µM), 58.1%; in assay [2] (setting [7]) it was 99% (active); in assay [2] (setting [8]), 98% (active); in assay [2] (at 50.0 µM) it was 99.2% (active). The growth inhibition in assay [3] (setting [7]) was 99% (active); in assay [3] (setting [8]), 99% (active); in assay [3] (at 50.0 µM), 51.3%; in assay [4] (setting [7]) it was 99% (active); in assay [4] (setting [8]) it was 99% (active); in assay [4] (at 50.0 µM), 98.9% (active). Also, the growth inhibition is 99% (active) in assay [5] (setting [7]); 99% (active) in assay [5] (setting [8]); 99.3% (active) in assay [5] (at 50.0 µM); 99% (active) in assay [6] (setting [7]); 99% (active) in assay [6] (setting [8]); 98.5% (active) in assay [6] (at 50.0 µM).
For the compound `S=C(N/N=C/c1ccccn1)Nc1ccccn1`, the growth inhibition is -1% in assay [1] (setting [7]); 99% (active) in assay [1] (setting [8]); 90.8% (active) in assay [1] (at 50.0 µM); -2% in assay [2] (setting [7]); 99% (active) in assay [2] (setting [8]); 92.9% (active) in assay [2] (at 50.0 µM). The growth inhibition in assay [3] (setting [7]) is 3%; in assay [3] (setting [8]), 99% (active); in assay [3] (at 50.0 µM), 91.5% (active); in assay [4] (setting [7]), -15%; in assay [4] (setting [8]) it was 98% (active); in assay [4] (at 50.0 µM), 88.5% (active). Besides, the growth inhibition in assay [5] (setting [7]) was -2%; in assay [5] (setting [8]) it was 98% (active); in assay [5] (at 50.0 µM), 90.9% (active); in assay [6] (setting [7]), -3%; in assay [6] (setting [8]), 96% (active); in assay [6] (at 50.0 µM), 90.1% (active).
For `Nc1c(O)c(Cl)cc(Cl)c1Cl`, the growth inhibition is 4% in assay [1] (setting [7]); 94% (active) in assay [1] (setting [8]); 96.2% (active) in assay [1] (at 50.0 µM); -4% in assay [2] (setting [7]); 95% (active) in assay [2] (setting [8]); 98.9% (active) in assay [2] (at 50.0 µM). In addition, the growth inhibition was 1% in assay [3] (setting [7]); 80% (active) in assay [3] (setting [8]); 96.6% (active) in assay [3] (at 50.0 µM); -3% in assay [4] (setting [7]); 70% (active) in assay [4] (setting [8]); 74.6% (active) in assay [4] (at 50.0 µM). Also, the growth inhibition is 5% in assay [5] (setting [7]); 96% (active) in assay [5] (setting [8]); 98.4% (active) in assay [5] (at 50.0 µM); -1% in assay [6] (setting [7]); 93% (active) in assay [6] (setting [8]); 99% (active) in assay [6] (at 50.0 µM).
For the compound `COc1ccc(C(=O)Oc2c(Br)cc(Br)cc2Br)cc1`, the growth inhibition is 4% in assay [1] (setting [7]); -3% in assay [1] (setting [8]); 14.2% in assay [1] (at 50.0 µM); 3% in assay [2] (setting [7]); -3% in assay [2] (setting [8]); 12.7% in assay [2] (at 50.0 µM). Further, the growth inhibition in assay [3] (setting [7]) is 8%; in assay [3] (setting [8]), 10%; in assay [3] (at 50.0 µM) it was 1.9%; in assay [4] (setting [7]), -1%; in assay [4] (setting [8]) it was -30%; in assay [4] (at 50.0 µM) it was -6.5%. Moreover, the growth inhibition in assay [5] (setting [7]) is 7%; in assay [5] (setting [8]), 5%; in assay [5] (at 50.0 µM), 87.8% (active); in assay [6] (setting [7]), 1%; in assay [6] (setting [8]), 2%; in assay [6] (at 50.0 µM) it was 7.75%.
